Activity change data for 90 molecules are collected here from PubChem BioAssay AID743279 (National Center for Advancing Translational Sciences (NCATS), 2014).

Among all 360,000 compounds or so, about 17,000 (4.7%) were called active. Another 5% or so got no clear call; they are omitted. This excerpt belongs to a sample that is enriched for actives. A number with no mark means an inactive call. Rule as the data show it: active = activity change below about -50%; inconclusive = mostly about -30% to -49%; inactive = weaker than that.
% is scaled to controls: 0 for no effect and ±100 for the full control effect.

The nature of this assay: qHTS for Inhibitors of Inflammasome Signaling: IL-1-beta AlphaLISA Primary Screen. The settings on record: THP-1 LPS/ATP IL-1B secretion, 16 h; at 57.5 µM, stronger effect = lower value. The method, boiled down: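 Secreted IL-1B measured by AlphaLISA bead assay after 16 h compound exposure of THP-1 cells; compounds (final up to 57.5 uM) added 1 h before LPS (250 ng/mL) and ATP (1.25 mM) stimulation; lower signal means less secretion.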
For the molecule `CCCNC(=O)c1cc(C2CCCCN2S(=O)(=O)c2ccc(C#N)cc2)on1` (stereo not given), the activity change is -18.6%.
With `CC1(C(=O)NS(=O)(=O)c2cccc(F)c2)CCN1C(=O)Cc1ccc(Cl)cc1Cl` (stereo not given), the activity change was -15.9%.
As to `Cc1c(CN2CC[C@@H](N3CCN(c4ccccn4)CC3)[C@H](O)C2)[nH]c2ccc(F)cc12`, the activity change was -50.8% (active).
Consider `COc1ccc([C@H]2N[C@]3(CCCN(Cc4ccco4)C3=O)[C@H]3C(=O)N(C)C(=O)[C@@H]23)cc1`, for which the activity change is -4.35%.
The figure for `Cc1ccc(N2C(=O)CC(N3CCSCC3)C2=O)c(C)c1` (stereo not given) is 9.43%; for `CCc1c(N=O)c(-c2ccccc2)n(O)[n+]1[O-]` it is -4.78%.
The figure for `CC1(C(=O)NS(=O)(=O)c2ccc(C#N)cc2)CCN1C(=O)CC1CCCC1` (stereo not given) is 4.38%; for `COc1ccccc1C(=O)NCCC(=O)NC1=NCCS1` it is 22%; for `O=C(Nc1cccnc1)c1cc(Cl)ccc1Cl` it is -60.5% (active).
The figure for `CC(C)Oc1ccc(Oc2ccc(C(F)(F)F)cn2)cc1` is -23.6%; for `O=C(NCC1CCCO1)c1cc2c([nH]c3ccccc32)c(-c2ccc(F)cc2)n1` (stereo not given) it is -10.2%.
Take `C[C@H](O)[C@@H]1C(=O)N2CCc3c([nH]c4ccccc34)[C@@H]2C[C@@H]1N(C)C(=O)Nc1ccc(F)cc1`: the activity change is -16.5%.
`CN1OC[C@@H]2CN(S(=O)(=O)c3cccc(C(F)(F)F)c3)[C@H](c3ccc(-c4cc5ccccc5o4)cc3)C[C@@H]21`: the activity change was -0.573%.
Regarding `O=c1c2ccccc2oc2nc(C3CCCCC3)n(Cc3ccco3)c(=O)c12`, the activity change was -16.6%.
`CC(=O)c1c(C)n(-c2ccc(C)cc2)c2ccc(O)cc12`: the activity change is 12.1%.
In the case of `C[C@@H]1CN([C@@H](C)CO)C(=O)c2cccc(NS(=O)(=O)c3ccc(F)cc3)c2O[C@H]1CN(C)C(=O)NC1CCCCC1`, the activity change was 2.27%.
On to `CCOC(=O)CSc1nccc(N(C)C)c1C#N`, for which the activity change was -70.3% (active).
The result for `C#CCOCCOCCOCCNc1nc(N2CCN(C(=O)CCCCCCCCCCNC(=O)[C@H]([C@@H](C)CC)n3cc(CCCCN=C(N)N)nn3)CC2)nc(N2CCN(C(=O)CCCCCCCCCCNC(=O)[C@H](CO)n3cc(CCCSC)nn3)CC2)n1` reads -111% (active).
The figure for `CCCNC(=O)C1(C)CCN(C(=O)c2ccc(F)cc2Cl)C1` (stereo not given) is 16.4%.
The result for `Cc1ccc(S(=O)(=O)n2oc(=O)c(C3CCCCC3)c2N)cc1` reads -0.476%; that for `CC(C)c1ccc(-c2nn[nH]n2)cc1`, -4.8%; that for `CCOc1cc(/C=N/NC(=O)c2ccncc2)cc(Br)c1O`, -14.1%.
In the case of `O=S(=O)(Nc1ccc2[nH]ncc2c1)c1ccccc1Cl`, the activity change is -6.19%.
With `CCOC(=O)[C@]12CCCC=C1N(Cc1ccc3c(c1)OCO3)C(=O)[C@H](CC(=O)NCc1cccs1)C2`, the activity change was 0%.
The result for `O=C(O)CC1=C(Nc2ccccc2)C(=O)N(c2ccccc2)C1c1ccc(Cl)cc1` (stereo not given) reads 0%; that for `Cc1cc(/C=C(/C#N)C(=O)Nc2ccc(Cl)cc2)c(C)n1-c1cccnc1`, -3.14%; that for `CCc1nc2ccc(C(=O)N3CCC(O)(Cc4ccccc4)CC3)cn2c1N(C)C(=O)Cc1ccccc1`, 1.17%.
On to `O=C(Nc1nnc([C@H]2C[C@H](O)[C@@H](CO)O2)s1)c1cccc(Cl)c1`, for which the activity change was 25.3%.
For the molecule `COc1ccc(CC(=O)NC(C)c2ccc(Cl)c(Cl)c2)cc1S(=O)(=O)N1CCOCC1` (stereo not given), the activity change is -9.07%.
The figure for `COc1ccc(C(=O)NCC(=O)N/N=C/c2cccnc2)cc1` is 16.9%; for `CC(C)C[C@H]1CNC(=O)C(=O)N1C[C@@H]1CCCN1C[C@H](Cc1ccccc1)N1C[C@H](CC(C)C)N(CC2CCCCCC2)C(=O)C1=O` it is 0%; for `Cc1cc(C(=O)COc2ccc(Br)cc2F)c(C)n1C1CC1` it is -54.4% (active).
Consider `COc1ccc(Cl)cc1C(=O)NNC(=S)NC(=O)/C=C/c1ccco1`, for which the activity change is 26.9%.
As to `CCCCCc1ccc(-c2cn(Cc3ccc4ccccc4c3)nn2)cc1`, the activity change was -1.04%.
Consider `Cc1cc(C)c(NC(=O)CSc2nc3ccncc3[nH]2)c(C)c1`, for which the activity change is -69.3% (active).
As to `O=C(C(=O)N1CCC(c2ccccc2)CC1)c1ccccc1`, the activity change is 27.9%.
Turning to `CC1(C(=O)NS(=O)(=O)c2ccccc2)CCN1C(=O)c1ccccc1` (stereo not given), the activity change is 21%.
Turning to `N/C(Cc1ccc([N+](=O)[O-])cc1)=N\OC(=O)COc1ccc2ccccc2c1`, the activity change is -59.9% (active).
As for `CCOC(=O)[C@]12CCCC=C1N(Cc1cccc3ccccc13)C(=O)[C@H](CC(=O)NCC13CC4CC(CC(C4)C1)C3)C2`, the activity change was -26.5%.
With `CC(C)C(NC(=O)OCc1ccccc1)C(=O)OCC(=O)N1C(C)CCCC1C` (stereo not given), the activity change was -2.86%.
Consider `O=C1CSC(c2ccc(Cl)cc2)N1` (stereo not given), for which the activity change was 0%.
For `OCCNc1nc(Nc2ccc(Cl)c(Cl)c2)nc2ccccc12`, the activity change was -92.5% (active).
On to `CCn1c(SCC(=O)Nc2nc(C)cs2)nnc1C(C)NC(=O)c1ccccc1` (stereo not given), for which the activity change is -6.67%.
`O=C(CN1C(=O)NC2(CCOc3ccccc32)C1=O)NCc1ccc(F)cc1` (stereo not given): the activity change is -15.8%.
With `O=C(Cc1ccc(NC(=O)C2CCCN(C(=O)C3CCCCC3)C2)cc1)Nc1cccc(C(=O)N2CCCCC2)c1` (stereo not given), the activity change was -3.57%.
As to `CCn1nc(C(=O)NNC(=O)C2CSC3(C)CCC(=O)N23)c2ccccc2c1=O` (stereo not given), the activity change is 4.8%.
Consider `C=CCOc1ccc(/C=C/C(=O)OC(C)C(=O)Nc2ccc(NC(C)=O)cc2)cc1` (stereo not given), for which the activity change was -0.196%.
As to `COc1ccc(OCCNS(=O)(=O)Cc2ccccc2)cc1`, the activity change is 5.88%.
As for `S=C(Nc1ccc(Br)cc1)NC1CCN(Cc2ccccc2)CC1`, the activity change was -96% (active).
Consider `COc1ccc(Cl)cc1N(CC(=O)N/N=C/c1ccc(OCC(N)=O)cc1)S(C)(=O)=O`, for which the activity change was 34.5%.
As to `OC[C@@H]1CN(C2CCCC2)C[C@H](n2cnc3c(NC4CCC4)ncnc32)O1`, the activity change was 5.5%.
As to `C#CCOCCOCCOCCNc1nc(N2CCN(C(=O)Cn3cc(CCCCN)nn3)CC2)nc(N2CCN(C(=O)[C@H](CCCCN)n3cc(CCC(=O)O)nn3)CC2)n1`, the activity change was 58.3%.
Consider `O=C(O)c1ccc([N+](=O)[O-])cc1Sc1ccsc1`, for which the activity change was 4.28%.
On to `Cc1[nH]c2ccccc2c1/C=C(/C#N)C(=O)NC(C)C`, for which the activity change was -99.8% (active).
On to `COc1ccc(OC)c(/C=C/C(=O)c2ccc3c(c2)OCO3)c1`, for which the activity change was -97.2% (active).
The result for `C#CCOCCOCCOCCNc1nc(N2CCN(C(=O)Cn3cc(CCO)nn3)CC2)nc(N2CCN(C(=O)Cn3cc(CCCN=C(N)N)nn3)CC2)n1` reads 12.6%; that for `CC1(C(=O)Nc2ccc3c(c2)OCCO3)CCN1C(=O)Cc1cc(F)ccc1F` (stereo not given), -2.62%.
For the molecule `Cc1ccc(C(NC(=O)C2CCN(CCOc3ccc(Cl)cc3Cl)CC2)c2ccccn2)cc1` (stereo not given), the activity change was -68.4% (active).
The figure for `COc1ccc(NC(=S)NCCN2CCC(C)CC2)cc1` is -11.9%.
The result for `CC(=O)c1cccc(-c2ccc(CN3C(CC(C)C)C(=O)N(Cc4cn(CC5CCCCC5)nn4)CCS3(=O)=O)cc2)c1` (stereo not given) reads -9.9%; that for `COc1ccc(-c2[nH]nc3c2C(c2ccncc2)C(C#N)=C(N)O3)cc1` (stereo not given), 0%; that for `Cc1cc(=O)n2[nH]c(-c3cccc(Cl)c3)cc2n1`, 9.73%.
For the molecule `CC1(C)OC(=O)C2=C(C[C@@H](C3CC3)O[C@H]2c2ccc(Cl)cc2)O1`, the activity change was 6.02%.
Turning to `COc1cccc(/C=N\Nc2nncc(-c3ccccc3)n2)c1`, the activity change was -16.6%.
The figure for `CC(C)C[C@H]1CNC(=O)C(=O)N1C[C@H]1CCCN1C[C@H](Cc1ccc(O)cc1)N1C[C@H](CC(C)C)N(CC2CCCCCC2)C(=O)C1=O` is -60.7% (active); for `COc1ccccc1CNC(=O)c1cc(-c2cc(Cl)ccc2C)n[nH]1` it is -16.3%; for `CCOC(=O)CNc1nc(Cl)nc(Nc2ccccc2)n1` it is -67.7% (active).
The figure for `CCOC(=O)N1CCN(C(=O)C2CC(c3ccc(F)cc3)=NO2)CC1` (stereo not given) is -3.7%; for `O=C(NC1CCCCC1)C1CCC(CNS(=O)(=O)c2ccccc2)CC1` (stereo not given) it is -6.12%.
As for `C#Cc1cc(N2CCN(C(=O)c3ccoc3)CC2)n2nc(-c3cccc(Cl)c3)cc2n1`, the activity change was -109% (active).
The result for `CCOC(=O)C1Cn2c(nc3c(c2=O)C(C)(CC)Cc2ccccc2-3)S1` (stereo not given) reads -60.4% (active); that for `CCc1ccc(C(=O)N2CCN(S(=O)(=O)c3sc(C(=O)O)c(C)c3C(=O)O)CC2)cc1`, 20.6%; that for `COc1ccc(Nc2ncnc3sc(C)cc23)cc1`, 1.88%.
With `CN1C(=O)c2ccc(C(=O)Nc3ccc(Br)cn3)cc2C1=O`, the activity change is -0.113%.
The figure for `CCOc1ccc(S(=O)(=O)N2CCN(C(=O)c3oc4ccccc4c3C)CC2)cc1` is -12.6%.
Regarding `COc1cc(C(=O)NCc2nnc(SCC(=O)c3ccc(Cl)cc3)o2)cc(OC)c1OC`, the activity change is 9.13%.
`O=C(NNC1=C(C(=O)C(F)(F)F)CCC1)c1ccncc1`: the activity change is 28.1%.
The result for `Cc1cc(Nc2ccc(C(=O)N3CCCCC3)cc2)c2cccc(C)c2n1` reads -2.62%; that for `COc1cc(C=O)c(Br)cc1OCC(=O)NCc1ccccc1`, -25.7%.
With `S=C(c1ccccc1)N1CCCC1`, the activity change is 9.49%.
The result for `CC12CCC(=O)N1C(C(=O)Nc1ccc(F)c(F)c1F)CS2` (stereo not given) reads 6.07%; that for `COc1ccc(Cl)cc1-n1c(=S)sc2c(=O)n(-c3ccc(F)cc3)c(SCC(=O)O)nc21`, 14.4%; that for `O=C1C(Sc2cccc(F)c2)=C[C@@]2(O)CC[C@@H](O)[C@]1(Sc1cccc(F)c1)[C@H]2O`, 8.29%.
As to `O=C(NCc1cccnc1)c1cccc(-c2cc3ccccc3oc2=O)c1`, the activity change is -3.38%.
The figure for `O=C(c1ccc(N2CCCC2=O)cc1)N1CCN(c2ccc(C(F)(F)F)cc2[N+](=O)[O-])CC1` is -8.61%.
Regarding `COc1ccc(OCC(O)CNCCNc2nccc(C(F)(F)F)n2)cc1` (stereo not given), the activity change was -18.5%.
The figure for `CCOc1ccccc1N1CCN(C(=O)COc2ccc3c(C)cc(=O)oc3c2)CC1` is 23%; for `O=c1[nH]c(N2CCN(Cc3ccc4c(c3)OCO4)CC2)nc2c1CCCC2` it is 4.34%; for `Fc1ccc(NC(=S)N2CCc3[nH]c4ccccc4c3C2)cc1` it is 11.5%.
In the case of `O=C(c1ccc2nc(N3CCOCC3)sc2c1)N1CCN(c2ccc(Cl)cc2)CC1`, the activity change is 1.67%.
